# PubChem BioAssay (EPA / NIEHS)
# Results filed as inconclusive are left out. Some structures have more than one record in an assay (separate samples or runs), and their calls can disagree. The source made the active and inactive calls. How the source made its calls: active means hit-call score of the fitted dose curve at least 0.9, where 1 is the maximum; inconclusive means response in the unintended direction; inactive means score below 0.9. Where a SMILES comes first, the peptide text is derived from it. [ ]: non-standard residue; d: D form. pGlu = O=C1CC[C@@H](C(=O)O)N1
# Experiment: TOX21_p53_BLA_p2_viability: Viability Assessment in the Tox21 HCT-116 p53 Agonism Beta-lactamase Assay, Phase 2 (AID 2283591);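 further: compound exposure lasted 16 h at 37 °C; actives lower the ATP signal meaning cytotoxicity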
# From the text: TOX21_p53_BLA_p2 is a cell-based, single-readout assay that uses HCT116, a human intestinal cell line, […] in a 1536-well plate.TOX21_p53_BLA_p2_viability is an assay readout measuring cellular ATP content and detected with CellTiter-Glo Luciferase-coupled ATP quantitation.TOX21_p53_BLA_p2_viability used a type of viability reporter where loss-of-signal activity can be used to understand changes in the cell viability. Furthermore, this assay endpoint can be referred to as a secondary readout, because this assay has produced multiple assay endpoints where this one serves a viability function. To generalize the intended target to other relatable targets, this assay endpoint is annotated to the cell cycle intended target family, where the subfamily is cytotoxicity.
# Thawing Method: Place 14 mL of pre-warmed thaw medium into a 15 mL of conical tub. Remove the vial of cells to be thawed from liquid nitrogen and thaw rapidly by placing at 37C in a water bath with gentle agitation for 1-2 minutes. Decontaminate the vial by wiping with 70% ethanol before opening in a biological safety cabinet. Transfer the vial contents drop-wise into 14 mL of thaw medium in a sterile 15-mL conical tub. Centrifuge cells at 900 rpm for 4 minutes and resuspend in thaw medium. Transfer contents to the T75 tissue culture flask containing Thaw Medium and place flask in a humidified 37C/5% CO2 incubator. Switch to growth medium at first passage.Propagation Method: Aspirate medium, rinse once in DPBS, add 0.25% Trypsin/EDTA and swirl to coat the cell evenly. Add an equal volume of Growth Medium to inactivate Trypsin after 2-3 minutes incubation at 37C. Centrifuge cells at 900 rpm for 4 minutes and resuspend in growth medium. Cell should be passage or fed at least twice a week.Assay Protocol: Harvest cells from culture in growth medium and resuspend in assay medium. 2.2 Dispense 4000 cells/5 uL/well into 1536-well black/clear bottom plates using a Multidrop dispenser. After the cells were incubated at 37C for 5 hours, 23 nL of compounds dissolved in DMSO were transferred to the assay plate by a PinTool resulting in a 217-fold dilution. Incubate the plates for 16 hours at 37C, 5% CO2. Add 1 uL of 6X LiveBLAzer FRET B/G (CCF4-AM) Substrate Mixture to each well using a BioRAPTR dispenser and incubate the plates at room temperature for 2 hours. Measure fluorescence intensity at 460 and 530 nm emission and 405 nm excitation by an Envision detector. Data is expressed as the ratio of 460nm/530nm emissions. Add 4 uL of Cell-titer Glo to each well using BioRAPTR and incubate the plates at room temperature for […]. For cell viability readout that measures cytotoxicity, 4 ul/well of CellTiter-Glo reagent was added into the assay plates using a Flying Reagent Dispenser. After 30 min incubation at room temperature, the luminescence intensity in the plates was measured using a ViewLux plate reader.
SMILES,outcome,AC50
CC(=O)CCc1ccccc1,inactive,–
CCCCOC(=O)c1ccccc1C(=O)OCC(CC)CCCC (stereo not given),inactive,–
CC(C)c1ccc2sc3ccccc3c(=O)c2c1,inactive,–
Cc1ncc([N+](=O)[O-])n1CC(C)O (stereo not given),inactive,–
CCOc1ccccc1O[C@H](c1ccccc1)[C@H]1CNCCO1,inactive,–
CCCCCCCCCCCCCCCC(=O)O[C@@H]1[C@@H](O)[C@@H](O)[C@@H]([C@H](NC(=O)[C@@H]2C[C@@H](CCC)CN2C)[C@H](C)Cl)O[C@@H]1SC,inactive,–
CN(CCO)CC(O)Cn1cnc2c1c(=O)n(C)c(=O)n2C (stereo not given) (tested in a mixture with another compound),inactive,–
CC(=O)C=Cc1ccco1,inactive,–
CS(=O)(=O)Nc1ccc([N+](=O)[O-])cc1Oc1ccccc1,inactive,–
Sc1nc2ccccc2s1,–,0.000211 µM (active)
C=C1CC[C@H](O)C/C1=C/C=C1\CCC[C@]2(C)[C@@H]([C@H](C)CCCC(C)(C)O)CC[C@@H]12,–,12.8 µM (active)
Cn1cnc2c(F)c(Nc3ccc(Br)cc3Cl)c(C(=O)NOCCO)cc21,inactive,–
CC/C=C/CCO,inactive,–
Cc1cccc(Br)c1,inactive,–
COc1c2occc2cc2ccc(=O)oc12,inactive,–
C=Cc1ccc(S(=O)(=O)O)cc1,inactive,–
Cc1cc(/C=C/c2ccc3cc(N(C)C)ccc3[n+]2C)c(C)n1-c1ccccc1,–,16.7 µM (active)
CCOC(=O)[C@H](CCc1ccccc1)N[C@H]1CCCN2CCC[C@@H](C(=O)O)N2C1=O,inactive,–
CCc1nn(CCCN2CCN(c3cccc(Cl)c3)CC2)c(=O)n1CCOc1ccccc1,inactive,–
Oc1cc2c(cc1O)[C@H]1c3ccc(O)c(O)c3OC[C@@]1(O)C2,inactive,–

SMILES,outcome,AC50
C[n+]1ccccc1/C=N/O,inactive,–
C[C@@H]1[C@H](O)[C@@H](C)/C=C/C=C/C=C/C=C/C=C/C=C/C=C/[C@H](O[C@@H]2O[C@H](C)[C@@H](O)[C@H](N)[C@@H]2O)C[C@@H]2O[C@](O)(C[C@@H](O)C[C@@H](O)[C@H](O)CC[C@@H](O)C[C@@H](O)CC(=O)O[C@H]1C)C[C@H](O)[C@H]2C(=O)O,inactive,72.4 µM (active)
CCCCNCCCC,inactive,–
O=C(O)c1ccc(Cl)cc1Cl,inactive,–
CC1(S(=O)(=O)O)CC(=O)c2ccccc2C1=O (stereo not given),inactive,–
Oc1ccc(N=Nc2ccccc2)cc1,inactive,–
CN1CCN(c2c(F)cc3c(=O)c(C(=O)O)cn(CCF)c3c2F)CC1,inactive,–
CC[N+]1(CC)CCC(=C(c2ccccc2)c2ccccc2)C1C (stereo not given),inactive,–
CC(C)[C@H](N)C(=O)OCC(CO)OCn1cnc2c(=O)[nH]c(N)nc21 (stereo not given in full),inactive,–
c1cc(CN2CCCCC2)cc(OCCCNc2nc3ccccc3s2)c1,inactive,–
CNCCc1ccccn1,inactive,–
COC(=O)C1=C(C)NC(C)=C(C(=O)OC)C1c1ccccc1[N+](=O)[O-],inactive,–
CC[C@H](C)[C@H](NC(=O)[C@H](Cc1ccccc1)NC(=O)[C@H](C)NC(=O)[C@H](CC(=O)O)NC(=O)[C@H](CCCCN)NC(=O)[C@H](CO)NC(=O)[C@@H]1CCCN1C(=O)[C@@H]1CCC(=O)N1)C(=O)NCC(=O)N[C@@H](CC(C)C)C(=O)N[C@@H](CCSC)C(N)=O ([pGlu]PSKDAFIGLM-NH2),inactive,–
CO[C@H]1C[C@H](O[C@H]2[C@H](C)[C@@H](O[C@@H]3O[C@H](C)C[C@H](N(C)C)[C@H]3O)[C@@H](C)C[C@]3(CO3)C(=O)[C@H](C)[C@@H](O)[C@@H](C)[C@@H](C)OC(=O)[C@@H]2C)O[C@@H](C)[C@@H]1O,inactive,–
CC(C)Cc1ccc(CC(=O)O)cc1,inactive,–
CC(C)(C(=O)c1cccnc1)c1cccnc1,inactive,–
Brc1c(NC2=NCCN2)ccc2nccnc12,inactive,–
CC1c2ccccc2CN1NC(=O)c1ccc(Cl)c(S(N)(=O)=O)c1 (stereo not given),inactive,–
CCc1cc(Cl)c(OC)c(C(=O)NC[C@@H]2CCCN2CC)c1O,inactive,–
